About 79,000 compounds went through this panel and 15% of them were active in at least one assay; those are over-represented in the sample as a whole. Unmarked numbers belong to inactive results. The source made the active and inactive calls. Rule as the data show it: active = growth inhibition above about 70%; inactive = the rest.
Legend:
[1] = NCI Yeast Anticancer Drug Screen. Data for the rad50 strain (AID 155);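 also: 0% = growth of vehicle-only cultures of the same strain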; details: S. cerevisiae rad50 strain growth inhibition; at 50.0 µM; active compounds read high
In short: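 DNA repair mutant yeast, compound exposure, growth read-out; inhibition is taken relative to vehicle.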

[2] = NCI Yeast Anticancer Drug Screen. Data for the mec2-1 strain (AID 157); details: S. cerevisiae mec2-1 strain, at 50.0 µM, active compounds read high
In short: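 Each compound was tested on mec2-1 yeast, a strain altered in DNA damage repair or cell cycle control. Growth inhibition is reported relative to vehicle.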

[3] = NCI Yeast Anticancer Drug Screen. Data for the sgs1 mgt1 strain (AID 161);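 also: 0% = growth of cultures given vehicle only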; details: S. cerevisiae sgs1 mgt1 strain, at 50.0 µM, active compounds read high
In short: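 Read-out: growth inhibition vs vehicle controls. Cells: mutant yeast strain deficient in DNA damage repair.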

[4] = NCI Yeast Anticancer Drug Screen. Data for the cln2 rad14 strain (AID 165);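 also: 0% = growth equal to vehicle treated cultures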; details: S. cerevisiae cln2 rad14 strain, at 50.0 µM, active compounds read high
In short: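 Test compounds were added to cln2 rad14 yeast cultures; inhibition of growth was then determined by comparison with vehicle treatment.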

[5] = NCI Yeast Anticancer Drug Screen. Data for the bub3 strain (AID 167); details: S. cerevisiae bub3 mutant strain, at 50.0 µM, active compounds read high
In short: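 In this screen, a yeast mutant lacking normal mitotic checkpoint function is challenged with compound. Relative growth versus vehicle gives the inhibition value.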

[6] = NCI Yeast Anticancer Drug Screen. Data for the mlh1 rad18 strain (AID 175); details: S. cerevisiae mlh1 rad18 strain growth inhibition; at 50.0 µM; active compounds read high
In short: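 Inhibition values reflect reduced growth of mutant yeast versus vehicle-treated controls following compound exposure; the mutations affect DNA damage repair.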

COC(=O)C1=C(C(=O)OC)C(=Nc2ccccc2)c2ccccc2C1=O
growth inhibition [1]: 46.8%
growth inhibition [2]: 35.3%
growth inhibition [3]: 74.2% (active)
growth inhibition [4]: 8.2%
growth inhibition [5]: 51.4%
growth inhibition [6]: 90.6% (active)

CC(=O)Nc1cccc2c1C(=O)c1c(c(O)c3ccccc3c1O)C2=O
growth inhibition [1]: 24.9%
growth inhibition [2]: -9.85%
growth inhibition [3]: -12.8%
growth inhibition [4]: -9.3%
growth inhibition [5]: -8.4%
growth inhibition [6]: -1.85%

COc1ccc(C(=O)Oc2ccc(C)c(CC(Cl)(Cl)Cl)c2)cc1
growth inhibition [1]: -6.1%
growth inhibition [2]: -9.5%
growth inhibition [3]: 6.75%
growth inhibition [4]: -12.3%
growth inhibition [5]: -6.35%
growth inhibition [6]: -14.4%

O=Nc1ccc(O)cc1O
growth inhibition [1]: 16.9%
growth inhibition [2]: 2.5%
growth inhibition [3]: 1.15%
growth inhibition [4]: -38.6%
growth inhibition [5]: 33.3%
growth inhibition [6]: 19.1%

N#Cc1ccccc1NC(=O)C(=O)C1NC(=S)NC1=O (stereo unspecified)
growth inhibition [1]: 15.4%
growth inhibition [2]: -1.75%
growth inhibition [3]: 26%
growth inhibition [4]: 13.6%
growth inhibition [5]: -3.2%
growth inhibition [6]: 18.1%

CNC(C#N)c1ccco1 (stereo unspecified)
growth inhibition [1]: 11.3%
growth inhibition [2]: -17.2%
growth inhibition [3]: 16%
growth inhibition [4]: 8.4%
growth inhibition [5]: 13.4%
growth inhibition [6]: 22.1%

O=C(Nc1ccc2c(c1)Cc1ccccc1-2)C(Cl)Cl
growth inhibition [1]: 20.4%
growth inhibition [2]: 1.95%
growth inhibition [3]: 10.6%
growth inhibition [4]: -7.85%
growth inhibition [5]: 42.5%
growth inhibition [6]: 14%

O=c1oc2ccccc2c(O)c1Oc1ccccc1
growth inhibition [1]: -7.35%
growth inhibition [2]: 3.5%
growth inhibition [3]: -15.3%
growth inhibition [4]: -10.7%
growth inhibition [5]: -12.5%
growth inhibition [6]: -1.05%

CCN(CC)c1ccc(N=C2C=CC(=O)C(C)=C2)c(C)c1
growth inhibition [1]: -3.05%
growth inhibition [2]: -14.6%
growth inhibition [3]: -0.9%
growth inhibition [4]: -23.4%
growth inhibition [5]: 11.8%
growth inhibition [6]: 3.05%

O=[N+]([O-])c1ccc(C(O)C(c2ccccc2)S(=O)(=O)N2CCCCC2)cc1 (stereo unspecified)
growth inhibition [1]: 40.6%
growth inhibition [2]: -2.75%
growth inhibition [3]: 17.1%
growth inhibition [4]: -31.9%
growth inhibition [5]: -0.5%
growth inhibition [6]: 24.9%

O=[N+]([O-])c1ccc(S(=O)c2ccc(Cl)cc2)c2c1no[n+]2[O-] (stereo unspecified)
growth inhibition [1]: 98.5% (active)
growth inhibition [2]: 99.4% (active)
growth inhibition [3]: 98.7% (active)
growth inhibition [4]: 32%
growth inhibition [5]: 76.1% (active)
growth inhibition [6]: 99.2% (active)

NC1C2C3C=CC(C3)C12 (stereo unspecified)
growth inhibition [1]: 12.5%
growth inhibition [2]: -3.85%
growth inhibition [3]: -5.75%
growth inhibition [4]: -28.9%
growth inhibition [5]: -5.2%
growth inhibition [6]: 8.95%

C/C(=N\NC(=O)CC(=O)Nc1ccccc1Cl)c1cc2cc(N=Nc3ccccc3Cl)ccc2oc1=O
growth inhibition [1]: -17.1%
growth inhibition [2]: 0.7%
growth inhibition [3]: 13.9%
growth inhibition [4]: 4.4%
growth inhibition [5]: -4.05%
growth inhibition [6]: -13.6%

c1ccc(/C2=C(\c3ccccc3)CSSSSC2)cc1
growth inhibition [1]: 68.5%
growth inhibition [2]: 48.4%
growth inhibition [3]: 45.4%
growth inhibition [4]: 43.2%
growth inhibition [5]: 62.9%
growth inhibition [6]: 89% (active)

CCOC(=O)c1ccc(N=Nc2c(N)nc(N)nc2N)cc1
growth inhibition [1]: -10.4%
growth inhibition [2]: 10.3%
growth inhibition [3]: -1.7%
growth inhibition [4]: -61.4%
growth inhibition [5]: -0.15%
growth inhibition [6]: -11%

COc1ccc2c(c1)OC[C@@H]1c3cc(NS(=O)(=O)c4ccccc4)cc(OC)c3O[C@H]21
growth inhibition [1]: 10.9%
growth inhibition [2]: 32.5%
growth inhibition [3]: 47.8%
growth inhibition [4]: 30.3%
growth inhibition [5]: 58.8%
growth inhibition [6]: 52.6%

CCNC(CCCC1CCCCC1)C(=O)O (stereo unspecified)
growth inhibition [1]: -0.9%
growth inhibition [2]: -18.4%
growth inhibition [3]: -3.5%
growth inhibition [4]: -27.2%
growth inhibition [5]: -18.5%
growth inhibition [6]: 4.7%

CCN1CCCC1CO (stereo unspecified)
growth inhibition [1]: -1.15%
growth inhibition [2]: -25.1%
growth inhibition [3]: -10.1%
growth inhibition [4]: 0.1%
growth inhibition [5]: -4.35%
growth inhibition [6]: 6.65%

CC(=O)Nc1nnc(C)o1
growth inhibition [1]: -0.85%
growth inhibition [2]: -3.5%
growth inhibition [3]: -1.55%
growth inhibition [4]: -40.6%
growth inhibition [5]: 10.3%
growth inhibition [6]: -2.05%

NS(=O)(=O)c1ccc(N=Nc2c[nH]c(=O)c(O)c2)cc1
growth inhibition [1]: 3.45%
growth inhibition [2]: 4.95%
growth inhibition [3]: -9.55%
growth inhibition [4]: -37.4%
growth inhibition [5]: -60.4%
growth inhibition [6]: 2.3%

CC(=O)OCCSc1ccc(Cl)cc1
growth inhibition [1]: -2.4%
growth inhibition [2]: 9.8%
growth inhibition [3]: 6.6%
growth inhibition [4]: -33.2%
growth inhibition [5]: -23.3%
growth inhibition [6]: -7.65%

OC1CN(c2ccccc2)CC(O)CN(c2ccccc2)C1 (stereo unspecified)
growth inhibition [1]: -8.1%
growth inhibition [2]: 2.35%
growth inhibition [3]: 7.3%
growth inhibition [4]: -11.8%
growth inhibition [5]: -16.1%
growth inhibition [6]: 6.2%

O=C1N(c2ccccc2)C(=O)C2(SC=NN2Cc2ccccc2)N1c1ccccc1 (stereo unspecified)
growth inhibition [1]: -7%
growth inhibition [2]: 2%
growth inhibition [3]: -18.6%
growth inhibition [4]: 8.2%
growth inhibition [5]: 11.8%
growth inhibition [6]: 10.7%

N#CC(=O)Nc1ccc(F)cc1
growth inhibition [1]: -58.3%
growth inhibition [2]: -2.35%
growth inhibition [3]: -6.15%
growth inhibition [4]: -8%
growth inhibition [5]: 1.9%
growth inhibition [6]: 3.2%

NC(=O)c1ccc(NC=O)cc1
growth inhibition [1]: -10.3%
growth inhibition [2]: 22.2%
growth inhibition [3]: -18.9%
growth inhibition [4]: 25.1%
growth inhibition [5]: -18.1%
growth inhibition [6]: -18.9%

CCC(=O)NCCc1ccccc1
growth inhibition [1]: -16.2%
growth inhibition [2]: 29.6%
growth inhibition [3]: 14.3%
growth inhibition [4]: -13.1%
growth inhibition [5]: -5.8%
growth inhibition [6]: -10.4%

c1ccc(C2=C(c3ccccn3)N=c3ccccc3=c3ccccc3=N2)nc1
growth inhibition [1]: 2.4%
growth inhibition [2]: 14.2%
growth inhibition [3]: -1.15%
growth inhibition [4]: -48.6%
growth inhibition [5]: 3.65%
growth inhibition [6]: -8.9%

O=C(O)CS(=O)(=O)Cc1ccccc1
growth inhibition [1]: -12.7%
growth inhibition [2]: -9.85%
growth inhibition [3]: -9.25%
growth inhibition [4]: -60.6%
growth inhibition [5]: -7.9%
growth inhibition [6]: -6.5%

CC(C)CC(NC(=O)CCCCCl)C(=O)O (stereo unspecified)
growth inhibition [1]: -1.85%
growth inhibition [2]: -4.65%
growth inhibition [3]: 0.25%
growth inhibition [4]: 2.75%
growth inhibition [5]: -3.4%
growth inhibition [6]: 6.05%

C/C(C[n+]1ccccc1)=N\N=C(N)N
growth inhibition [1]: -18.8%
growth inhibition [2]: -9.05%
growth inhibition [3]: -43.8%
growth inhibition [4]: -20.5%
growth inhibition [5]: -5.35%
growth inhibition [6]: -9.2%

Cc1ccc(SCC(CF)OCn2cc(F)c(=O)[nH]c2=O)cc1 (stereo unspecified)
growth inhibition [1]: -7.85%
growth inhibition [2]: -13%
growth inhibition [3]: -12.2%
growth inhibition [4]: -22.2%
growth inhibition [5]: 1.95%
growth inhibition [6]: -8.05%

NC1=Nc2cc(Cl)ccc2Sc2nc3ccccc3n21
growth inhibition [1]: -18.4%
growth inhibition [2]: -65.4%
growth inhibition [3]: -17.6%
growth inhibition [4]: 0.55%
growth inhibition [5]: 10.9%
growth inhibition [6]: -2.8%

COC(=O)Nc1nc2ccc(-n3c(C)nc4ccccc4c3=O)cc2[nH]1
growth inhibition [1]: 10.8%
growth inhibition [2]: -0.45%
growth inhibition [3]: 6.35%
growth inhibition [4]: 8.5%
growth inhibition [5]: 4.95%
growth inhibition [6]: 15.8%

O=C(CN1C(=O)c2cccc3c(Br)ccc(c23)C1=O)c1ccc(F)cc1
growth inhibition [1]: -10.4%
growth inhibition [2]: -14.7%
growth inhibition [3]: 7.6%
growth inhibition [4]: 18.7%
growth inhibition [5]: -12%
growth inhibition [6]: 1.3%

N=C(N)SCc1ccc(Cl)cc1Cl (tested in a mixture with another compound)
growth inhibition [1]: 34.1%
growth inhibition [2]: 12.3%
growth inhibition [3]: 6.35%
growth inhibition [4]: 3.05%
growth inhibition [5]: 7.9%
growth inhibition [6]: 26.4%

CCOC(=O)CCC1CCCO1 (stereo unspecified)
growth inhibition [1]: -3.6%
growth inhibition [2]: -19.1%
growth inhibition [3]: -19.9%
growth inhibition [4]: -4.8%
growth inhibition [5]: -6.85%
growth inhibition [6]: -1.05%
